For 31 compounds, outcome and AC50 results are on record in PubChem BioAssay (EPA / NIEHS).

What is called AC50 is the concentration giving half of the maximal activity seen.

Experiment [1] has as its target Glucocorticoid receptor (Homo sapiens) (UniProt P04150). The experiment in a line: ATG_GR_TRANS: Attagene TRANS-FACTORIAL HepG2 Assay for human Glucocorticoid Receptor (GR) (AID 2282978).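 Also: activators score as hits since higher reporter transcript over DMSO is fitted.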 The following applies: HepG2 Attagene TRANS GR reporter, mRNA transcription. An outline of the steps: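 Reporter transcript levels, detected by fluorescence after RT-PCR and capillary electrophoresis, served as the endpoint. HepG2 cells bearing transfected GAL4-UAS reporters responsive to NR-GAL4 chimeras were incubated with compound 24 h; DMSO defined baseline.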

Experiment [2] addresses Bile acid receptor (Homo sapiens) (UniProt Q96RI1). Nature of the experiment: ATG_FXR_TRANS: Attagene TRANS-FACTORIAL HepG2 Assay for Farnesoid X Receptor (FXR) (AID 2282979).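 Also: hits raise reporter mRNA above DMSO so AC50 marks FXR activation.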 The settings on record: HepG2 Attagene TRANS FXR-GAL4 reporter transcription. An outline of the steps: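 HepG2 cells were transiently transfected with GAL4-UAS reporters driven by chimeric NR-Gal4 proteins and dosed for 24 h. Reporter mRNA was quantified by RT-PCR, fluorescent labelling, HpaI digestion and capillary electrophoresis, with gain of signal scored versus DMSO.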

The nature of experiment [3]: ATG_M_06_TRANS: Attagene TRANS-FACTORIAL HepG2 Assay for M06 Transcription Factor (Internal Marker) (AID 2282983). The following applies: HepG2 Attagene TRANS M06 internal marker reporter. In short, it runs like this: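 HepG2 cells transiently transfected with GAL4-UAS multiple reporter units, dosed 24 h. Reporter RNA reverse-transcribed, PCR-amplified, 6-FAM-labeled, HpaI-digested and quantified by capillary electrophoresis; this internal-marker signal fitted upward relative to DMSO.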

The nature of experiment [4]: ATG_M_32_TRANS: Attagene TRANS-FACTORIAL HepG2 Assay for M32 Transcription Factor (Internal Marker) (AID 2282984).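 Also: transcript level of a background control reporter unit measured by RT-PCR and capillary electrophoresis.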 The settings on record: HepG2 Attagene TRANS M32 internal marker reporter. An outline of the steps:
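HepG2 cells transiently transfected with GAL4-UAS reporter units, dosed for 24 hours. Reporter mRNA quantified by RT-PCR, 6-FAM labelling, HpaI digestion and capillary electrophoresis; internal-marker signal fitted upward relative to DMSO.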

The target of experiment [5] is Nuclear receptor subfamily 4 group A member 2 (Homo sapiens) (UniProt P43354). Nature of the experiment: ATG_NURR1_TRANS: Attagene TRANS-FACTORIAL HepG2 Assay for human Nuclear Receptor Related Protein 1 (NURR1) (AID 2282985). The settings on record: HepG2 Attagene TRANS reporter, mRNA readout. An outline of the steps:
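HepG2 cells transiently transfected with NURR1-Gal4 chimera and GAL4-UAS reporter units; after 24 hr compound exposure, reporter mRNA quantified by RT-PCR and capillary electrophoresis; gain of signal fitted against DMSO.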

The target of experiment [6] is Transcriptional activator Myb (Homo sapiens) (UniProt P10242). Nature of the experiment: ATG_Myb_CIS: Attagene CIS-FACTORIAL HepG2 Assay for human Myeloblastosis (Myb) Proto-Oncogene Transcription Factor (AID 2282986; active = hit-call score of the fitted dose curve at least 0.9, where 1 is the maximum; inactive = score below 0.9). The settings on record: HepG2 Attagene CIS-FACTORIAL Myb reporter transcription; actives raise or lower the signal. An outline of the steps: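 Transiently transfected HepG2 cells, treated 24 h. Reporter mRNA quantified by RT-PCR/capillary electrophoresis; bidirectional fit relative to DMSO.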

Experiment [7] has as its target Nuclear respiratory factor 1 (Homo sapiens) (UniProt Q16656). The experiment in a line: ATG_NRF1_CIS: Attagene CIS-FACTORIAL HepG2 Assay for human Nuclear Respiratory Factor 1 (NRF1) Orphan Gene (AID 2282987; active = hit-call score of the fitted dose curve at least 0.9, where 1 is the maximum; inactive = score below 0.9). The following applies: HepG2 NRF1 cis-element reporter, Attagene multiplex; actives raise or lower the signal. In short, it runs like this: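 Cells (HepG2, transient MRTU transfection) are exposed to compound for 24 h, then RNA isolated and reporter mRNA amplified and fluorescently labelled. Fragments are separated by capillary electrophoresis; signal change is fitted bidirectionally relative to DMSO.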

For experiment [8], the target named is Oxysterols receptor LXR-alpha (Homo sapiens) (UniProt Q13133). The experiment in a line: ATG_LXRa_TRANS: Attagene TRANS-FACTORIAL HepG2 Assay for human Liver X Receptor alpha (LXRa) (AID 2282980). The settings on record: HepG2 Attagene TRANS reporter, LXRa transactivation. In short, it runs like this:
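HepG2 cells transiently transfected with GAL4-UAS reporter units for chimeric NR-Gal4 proteins, exposed to chemicals for 24 h. Reporter mRNA quantified by RT-PCR and capillary electrophoresis; gain of signal fitted relative to DMSO.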

The target in experiment [9] is Oxysterols receptor LXR-beta (Homo sapiens) (UniProt P55055). Nature of the experiment: ATG_LXRb_TRANS: Attagene TRANS-FACTORIAL HepG2 Assay for human Liver X Receptor beta (LXRb) (AID 2282981). The settings on record: HepG2 Attagene TRANS GAL4-LXRb reporter, mRNA. An outline of the steps: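 HepG2 cells transiently transfected with GAL4-UAS reporter units for chimeric NR-Gal4 proteins, dosed for 24 h. Reporter transcripts measured by RT-PCR and capillary electrophoresis; gain-of-signal fitting relative to DMSO.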

The target of experiment [10] is Hepatocyte nuclear factor 4-alpha (Homo sapiens) (UniProt P41235). Nature of the experiment: ATG_HNF4a_TRANS: Attagene TRANS-FACTORIAL HepG2 Assay for human Hepatocyte Nuclear Factor 4 alpha (HNF4a) (AID 2282982). The settings on record: HepG2 HNF4a transactivation reporter, mRNA readout. An outline of the steps: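 HepG2 cells transiently transfected with HNF4a-Gal4 chimera and GAL4-UAS reporter units, dosed for 24 h. Reporter mRNA measured by RT-PCR, fluorescent primer extension and capillary electrophoresis; gain-of-signal fitted relative to DMSO.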

Results filed as inconclusive are left out. Activity calls are given as the source filed them. The calls were made as follows, unless noted: active = hit-call score of the fitted dose curve at least 0.9, where 1 is the maximum; inconclusive = response in the unintended direction; inactive = score below 0.9.

Oxysterols receptor LXR-beta (Homo sapiens), sequence (P55055 whole entry, looked up, the tested form may be a part): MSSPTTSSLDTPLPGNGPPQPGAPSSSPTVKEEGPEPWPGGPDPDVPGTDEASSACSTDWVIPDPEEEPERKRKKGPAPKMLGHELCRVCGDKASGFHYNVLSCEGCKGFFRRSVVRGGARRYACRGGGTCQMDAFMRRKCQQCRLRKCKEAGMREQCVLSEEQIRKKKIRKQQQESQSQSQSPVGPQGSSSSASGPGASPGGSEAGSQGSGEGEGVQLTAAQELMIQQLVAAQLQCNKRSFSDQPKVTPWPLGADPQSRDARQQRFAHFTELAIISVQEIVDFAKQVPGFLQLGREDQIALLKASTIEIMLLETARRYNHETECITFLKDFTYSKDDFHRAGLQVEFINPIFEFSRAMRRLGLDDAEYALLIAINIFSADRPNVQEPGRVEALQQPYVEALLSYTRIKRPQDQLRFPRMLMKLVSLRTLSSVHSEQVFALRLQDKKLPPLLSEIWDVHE
Nuclear respiratory factor 1 (Homo sapiens), sequence (Q16656 whole entry, looked up, the tested form may be a part): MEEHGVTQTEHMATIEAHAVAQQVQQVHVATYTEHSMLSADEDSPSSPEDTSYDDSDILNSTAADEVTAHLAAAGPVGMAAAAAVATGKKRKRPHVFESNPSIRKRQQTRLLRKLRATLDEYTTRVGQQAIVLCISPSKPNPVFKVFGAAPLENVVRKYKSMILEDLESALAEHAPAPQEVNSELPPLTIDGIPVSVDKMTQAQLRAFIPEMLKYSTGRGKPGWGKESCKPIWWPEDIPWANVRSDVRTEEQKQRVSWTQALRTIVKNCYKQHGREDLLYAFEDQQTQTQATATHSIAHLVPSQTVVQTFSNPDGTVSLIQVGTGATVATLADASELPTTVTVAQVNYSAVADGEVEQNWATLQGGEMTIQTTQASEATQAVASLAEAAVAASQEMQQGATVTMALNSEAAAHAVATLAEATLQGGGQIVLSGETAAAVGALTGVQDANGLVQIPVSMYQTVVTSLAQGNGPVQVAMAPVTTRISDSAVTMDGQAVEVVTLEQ
Transcriptional activator Myb (Homo sapiens), sequence (P10242 whole entry, looked up): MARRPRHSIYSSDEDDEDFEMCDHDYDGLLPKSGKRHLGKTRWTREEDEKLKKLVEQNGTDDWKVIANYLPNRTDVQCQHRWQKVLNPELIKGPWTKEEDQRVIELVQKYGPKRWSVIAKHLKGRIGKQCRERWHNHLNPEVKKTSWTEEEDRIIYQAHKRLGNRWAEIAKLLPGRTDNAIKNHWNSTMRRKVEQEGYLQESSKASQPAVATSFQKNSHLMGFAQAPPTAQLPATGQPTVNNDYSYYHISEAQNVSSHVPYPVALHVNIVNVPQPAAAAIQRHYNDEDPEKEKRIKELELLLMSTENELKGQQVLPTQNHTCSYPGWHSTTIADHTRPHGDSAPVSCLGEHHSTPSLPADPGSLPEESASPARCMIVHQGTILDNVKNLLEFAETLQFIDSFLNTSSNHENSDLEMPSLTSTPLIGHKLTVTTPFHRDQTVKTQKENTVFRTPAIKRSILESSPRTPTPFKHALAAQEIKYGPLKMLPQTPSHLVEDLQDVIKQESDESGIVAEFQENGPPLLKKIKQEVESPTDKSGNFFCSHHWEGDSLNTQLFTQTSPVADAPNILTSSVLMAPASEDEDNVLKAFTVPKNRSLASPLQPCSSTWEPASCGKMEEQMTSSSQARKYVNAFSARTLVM
Hepatocyte nuclear factor 4-alpha (Homo sapiens), sequence (P41235 whole entry, looked up, the tested form may be a part): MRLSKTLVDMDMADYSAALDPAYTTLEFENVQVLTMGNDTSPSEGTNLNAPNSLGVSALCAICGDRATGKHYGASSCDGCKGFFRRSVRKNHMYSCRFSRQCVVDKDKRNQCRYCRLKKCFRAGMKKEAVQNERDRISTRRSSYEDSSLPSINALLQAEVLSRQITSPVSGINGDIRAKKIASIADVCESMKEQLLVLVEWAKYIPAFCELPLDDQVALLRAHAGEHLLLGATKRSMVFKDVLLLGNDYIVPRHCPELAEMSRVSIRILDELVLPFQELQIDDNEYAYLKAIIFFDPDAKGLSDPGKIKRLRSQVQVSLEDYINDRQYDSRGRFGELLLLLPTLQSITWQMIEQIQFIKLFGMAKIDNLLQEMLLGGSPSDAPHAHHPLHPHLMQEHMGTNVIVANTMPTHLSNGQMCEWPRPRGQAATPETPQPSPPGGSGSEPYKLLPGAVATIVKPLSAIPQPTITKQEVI
Glucocorticoid receptor (Homo sapiens), sequence (P04150 whole entry, looked up, the tested form may be a part): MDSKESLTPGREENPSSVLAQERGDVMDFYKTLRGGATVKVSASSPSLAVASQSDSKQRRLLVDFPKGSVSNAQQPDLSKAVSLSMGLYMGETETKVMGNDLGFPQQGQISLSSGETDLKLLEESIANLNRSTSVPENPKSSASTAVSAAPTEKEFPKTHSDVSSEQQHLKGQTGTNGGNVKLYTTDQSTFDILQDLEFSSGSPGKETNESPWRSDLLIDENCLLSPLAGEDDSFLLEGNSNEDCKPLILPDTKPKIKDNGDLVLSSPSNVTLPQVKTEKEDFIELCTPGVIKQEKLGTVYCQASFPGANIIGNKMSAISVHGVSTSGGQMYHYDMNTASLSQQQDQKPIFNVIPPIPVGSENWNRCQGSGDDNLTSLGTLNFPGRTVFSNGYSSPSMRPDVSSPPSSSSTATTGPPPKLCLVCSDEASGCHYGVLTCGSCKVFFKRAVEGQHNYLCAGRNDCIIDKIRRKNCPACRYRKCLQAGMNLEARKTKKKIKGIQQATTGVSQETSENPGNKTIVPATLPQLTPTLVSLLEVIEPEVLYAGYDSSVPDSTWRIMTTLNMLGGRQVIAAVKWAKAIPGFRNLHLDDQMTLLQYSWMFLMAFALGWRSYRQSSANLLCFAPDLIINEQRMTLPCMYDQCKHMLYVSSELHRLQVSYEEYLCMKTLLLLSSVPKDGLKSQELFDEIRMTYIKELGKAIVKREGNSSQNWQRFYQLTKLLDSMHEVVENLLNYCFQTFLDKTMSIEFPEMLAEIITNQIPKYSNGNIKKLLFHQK
Nuclear receptor subfamily 4 group A member 2 (Homo sapiens), sequence (P43354 whole entry, looked up, the tested form may be a part): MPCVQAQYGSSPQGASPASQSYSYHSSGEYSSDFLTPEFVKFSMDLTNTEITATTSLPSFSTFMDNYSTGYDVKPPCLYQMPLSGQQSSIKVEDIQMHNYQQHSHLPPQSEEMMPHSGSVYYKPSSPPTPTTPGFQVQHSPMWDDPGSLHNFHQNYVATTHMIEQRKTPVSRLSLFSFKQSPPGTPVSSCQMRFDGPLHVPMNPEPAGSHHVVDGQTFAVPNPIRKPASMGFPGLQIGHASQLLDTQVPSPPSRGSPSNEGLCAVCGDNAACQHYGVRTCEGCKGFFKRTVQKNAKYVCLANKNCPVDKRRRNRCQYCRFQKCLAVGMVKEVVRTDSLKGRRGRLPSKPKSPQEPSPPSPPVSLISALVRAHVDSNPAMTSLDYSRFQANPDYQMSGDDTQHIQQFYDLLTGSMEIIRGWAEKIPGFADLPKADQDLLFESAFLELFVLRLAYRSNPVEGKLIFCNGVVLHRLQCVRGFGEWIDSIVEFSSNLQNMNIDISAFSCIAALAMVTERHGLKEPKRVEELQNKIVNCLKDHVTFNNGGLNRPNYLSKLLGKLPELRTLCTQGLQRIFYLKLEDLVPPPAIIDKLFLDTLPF
Bile acid receptor (Homo sapiens), sequence (Q96RI1 whole entry, looked up, the tested form may be a part): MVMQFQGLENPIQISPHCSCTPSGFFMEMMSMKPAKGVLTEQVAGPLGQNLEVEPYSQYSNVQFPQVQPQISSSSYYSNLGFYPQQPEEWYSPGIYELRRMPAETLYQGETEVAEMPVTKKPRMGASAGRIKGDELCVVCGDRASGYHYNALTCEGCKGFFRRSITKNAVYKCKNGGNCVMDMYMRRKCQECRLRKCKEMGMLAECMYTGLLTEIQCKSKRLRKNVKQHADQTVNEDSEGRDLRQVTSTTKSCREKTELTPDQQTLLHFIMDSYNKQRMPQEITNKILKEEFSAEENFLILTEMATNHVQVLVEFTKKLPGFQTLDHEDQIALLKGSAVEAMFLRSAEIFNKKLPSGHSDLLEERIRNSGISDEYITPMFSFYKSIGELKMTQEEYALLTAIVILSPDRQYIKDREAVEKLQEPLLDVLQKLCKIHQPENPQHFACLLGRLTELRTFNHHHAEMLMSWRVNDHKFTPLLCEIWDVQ
Oxysterols receptor LXR-alpha (Homo sapiens), sequence (Q13133 whole entry, looked up, the tested form may be a part): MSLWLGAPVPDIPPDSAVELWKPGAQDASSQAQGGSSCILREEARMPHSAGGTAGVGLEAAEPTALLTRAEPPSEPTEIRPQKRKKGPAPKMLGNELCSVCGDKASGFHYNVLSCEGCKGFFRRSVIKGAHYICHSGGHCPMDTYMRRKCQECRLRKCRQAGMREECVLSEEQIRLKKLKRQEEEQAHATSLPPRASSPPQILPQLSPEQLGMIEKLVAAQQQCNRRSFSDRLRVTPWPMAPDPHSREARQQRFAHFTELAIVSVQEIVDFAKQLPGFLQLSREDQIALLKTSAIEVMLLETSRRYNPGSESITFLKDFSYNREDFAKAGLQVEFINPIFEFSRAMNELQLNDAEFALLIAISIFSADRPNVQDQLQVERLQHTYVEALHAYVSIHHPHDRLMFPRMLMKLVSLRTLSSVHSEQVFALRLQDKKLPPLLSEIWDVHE

As for `CC(C)c1ccc(C(C)C)cc1`, the call in experiment [1], in experiment [2], in experiment [3], in experiment [4], in [5] and in [6] was inactive. In experiment [7], the call was inactive.
With `CCCc1c(OCCCOc2ccc(OCC(=O)O)cc2)ccc(C(C)=O)c1O`, the compound was called inactive in experiment [1], in experiment [2], in [8], in experiment [9], in experiment [3] and in [4]. Besides, in experiment [6], the compound was called inactive. For the same compound, the AC50 in experiment [5] and in [7] was 100 µM (active) each time.
As for `CC(C)(C#N)c1cc(Cn2cncn2)cc(C(C)(C)C#N)c1`, the result in experiment [1], in experiment [2], in [8], in [10], in experiment [3] and in experiment [4] was inactive. Also, the compound was classed as inactive in experiment [6] and in experiment [7].
Take `CC1=CCC(O)(C(C)C)CC1` (centres undefined): the compound was classed as inactive in experiment [1], in experiment [8], in experiment [9], in [10], in experiment [3] and in experiment [4]. In addition, the call in [6] and in experiment [7] was inactive.
For the compound `Nc1cc([N+](=O)[O-])ccc1Cl`, the compound was called inactive in experiment [1], in experiment [2], in experiment [3], in [4], in experiment [6] and in experiment [7].
As for `CC(C)=CCCC(C)CC=O` (centres undefined), the outcome in experiment [1], in experiment [2], in experiment [8], in experiment [10], in experiment [3] and in experiment [4] was inactive. Also, the result in experiment [5], in [6] and in [7] was inactive.
`CC(C)(N)CO`: the result in experiment [1], in [2], in experiment [8], in experiment [9], in experiment [3] and in experiment [6] was inactive. For the same compound, the result in experiment [7] was inactive.
For `Cc1ccc(C(=O)c2cc(O)c(O)c([N+](=O)[O-])c2)cc1`, the half-maximal activity concentration (AC50) in experiment [1] was 144 µM (active). The compound was classed as inactive in experiment [8], in [9], in experiment [10], in [3], in experiment [4] and in [6]. Moreover, the result in [7] was inactive.
Regarding `CCCCCC=CCC(=O)OC`, the compound was classed as inactive in [1], in [8], in experiment [9], in experiment [10], in experiment [5] and in [6]. Further, the compound was called inactive in experiment [7].
As for `CCCCCCCCCCCCSC`, the compound was classed as inactive in [1], in [2], in experiment [8], in [9], in [10] and in experiment [3]. In addition, the call in experiment [4], in experiment [6] and in experiment [7] was inactive.
Regarding `O=S(=O)(O)c1cccc2c(S(=O)(=O)O)cccc12`, the call in experiment [1], in experiment [8], in experiment [3], in [6] and in [7] was inactive.
With `O=CCCc1ccccc1`, the outcome in [1], in experiment [8], in experiment [3], in experiment [4], in [6] and in [7] was inactive.
Turning to `CCCCCCCCCCCCOCCO`, the result in experiment [1], in [8], in experiment [3], in experiment [4], in experiment [5] and in [6] was inactive. The AC50 in experiment [7] is 52.5 µM (active).
As to `C[C@]12CC[C@H]3[C@@H](CCC4=CC(=O)CC[C@@]43C)[C@@H]1CC[C@@H]2C(=O)CO`, the AC50 in [1] is 6.33 µM (active). The compound was classed as inactive in experiment [8], in experiment [3], in experiment [4], in experiment [5], in experiment [6] and in [7].
With `C=C(C)C(=O)O`, the outcome in experiment [1], in [8], in experiment [9], in experiment [4], in experiment [5] and in experiment [6] was inactive. For the same compound, the outcome in [7] was inactive.
As to `Clc1ccc(Cl)c(Cl)c1Cl`, the outcome in experiment [1], in experiment [8], in experiment [4], in experiment [5], in experiment [6] and in [7] was inactive.
For the compound `CCC(=O)OCc1ccccc1`, the result in [1], in experiment [8], in experiment [3], in experiment [4], in [5] and in experiment [6] was inactive. Moreover, the outcome in [7] was inactive.
On to `CN1Cc2c(N)cccc2C(c2ccccc2)C1` (centres undefined), for which the call in experiment [1], in experiment [8], in [10], in experiment [5], in [6] and in [7] was inactive.
`OC[C@H]1O[C@H](O[C@]2(CCl)O[C@H](CCl)[C@@H](O)[C@@H]2O)[C@H](O)[C@@H](O)[C@H]1Cl`: the compound was called inactive in [1], in experiment [8], in [3], in [4], in experiment [6] and in experiment [7].
With `CC(=O)O[C@H](CC(=O)[O-])C[N+](C)(C)C`, the compound was classed as inactive in experiment [1], in experiment [8], in experiment [6] and in experiment [7].
As for `NCCOCCO`, the call in experiment [1], in experiment [8], in experiment [10], in experiment [6] and in experiment [7] was inactive.
Take `C=CC[N+](C)(C)CC=C`: the call in experiment [1], in experiment [8], in experiment [10], in experiment [3], in experiment [4] and in [5] was inactive. The compound was classed as inactive in [6] and in experiment [7].
For the compound `C/C=C(\C)C(=O)OCc1ccccc1`, the outcome in experiment [1], in [8], in experiment [3], in experiment [4], in [5] and in [6] was inactive. For the same compound, in experiment [7], the compound was called inactive.
As to `C=CC(C)(O)CCC=C(C)CCC=C(C)C` (centres undefined), the call in experiment [1], in experiment [8] and in experiment [3] was inactive. Moreover, the values for the AC50 in experiment [6] and in experiment [7] were 163 µM (active) and 164 µM (active), respectively.
Consider `CCCCCCCCCCN`, for which the result in experiment [1], in experiment [8], in experiment [9], in experiment [4], in experiment [5] and in experiment [6] was inactive. Besides, in experiment [7], the compound was classed as inactive.
In the case of `CCN(CC)c1ccc(C(=C2C=CC(=[N+](CC)CC)C=C2)c2ccc(S(=O)(=O)O)cc2S(=O)(=O)[O-])cc1`, the result in [1], in [8], in experiment [10], in experiment [3], in [4] and in experiment [5] was inactive. Further, the compound was classed as inactive in experiment [6] and in [7].
Turning to `COc1cc(C)cc(O)c1`, the compound was classed as inactive in experiment [1], in [8], in experiment [9], in experiment [4], in experiment [6] and in experiment [7].
On to `COCCOCCOCCOCCOCCO`, for which the outcome in [1], in experiment [9], in [10], in experiment [3], in [4] and in experiment [5] was inactive. Moreover, the compound was classed as inactive in experiment [6] and in experiment [7].
In the case of `Cc1ccccc1C=O`, the outcome in [1], in experiment [8], in experiment [10], in experiment [4], in [5] and in [6] was inactive. In addition, the compound was called inactive in [7].
Turning to `C=CCOc1nc(OCC=C)nc(OCC=C)n1`, the compound was classed as inactive in experiment [1], in experiment [8], in experiment [9], in [3], in [4] and in experiment [6]. In addition, the compound was classed as inactive in experiment [7].
In the case of `Nc1cc(N)cc(C(=O)O)c1`, the call in experiment [1], in [8], in experiment [9], in experiment [3], in [4] and in experiment [6] was inactive. The result in experiment [7] was inactive.
